Screen size: about 360,000 compounds; about 6,200 (1.7%) were called active. The sample holds actives, similar compounds and a random draw of the others, so the mix is not that of the screen.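 Rule for the calls: active = inhibition of at least 50% at 20 µM; inactive = the rest.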

The nature of this assay: inhibition of PEG-3 promoter activity – cell-based, HeLa, luciferase luminescence, primary screen (AID 588405). To be noted: HeLa PEG-Prom luciferase reporter, overnight, at 20 µM, stronger effect = higher value.
Take `Cc1ccsc1C(=O)OCC(=O)NCCc1ccccc1`: the inhibition (commonly the relative decrease from the control value, in per cent) is -156% (inactive).

Take `CCN(CC(=O)NC1CCS(=O)(=O)C1)c1nc(-c2cccnc2)nc2ccccc12` (stereo not given): the inhibition is -4.15% (inactive).

Take `Cc1cccc(-c2cnc(C(O)c3ccc4ccccc4c3)[nH]2)c1` (stereo not given): the inhibition was 5.95% (inactive). Under `CCCC(=O)N1CCC1(C)C(=O)NCc1ccc(C(C)C)cc1` (stereo not given) stands 1.21% (inactive); under `COc1ccc(Nc2nc(-c3cccnc3)nc3ccccc23)cn1`, 53.5% (active).

On to `CCN(c1ccccc1)S(=O)(=O)c1cccc(C(=O)NCc2ccccc2CN2CCOCC2)c1`, for which the inhibition was -0.46% (inactive). Under `COc1ccc(C2CC(c3ccccc3)=NN2C(=O)c2ccc(Cl)c([N+](=O)[O-])c2)cc1` (stereo not given) stands 72.4% (active); under `O=C(Nc1cccc(O)c1)c1ccc(C(=O)c2ccccc2)o1`, -268% (inactive). Under `CCOC(=O)Nc1ccc2c(c1)N(C(=O)CCCl)c1ccccc1[S@]2=O` stands 84.1% (active).

As for `COc1ccc(-c2csc(C(O)c3cccc(Cl)c3)n2)cn1` (stereo not given), the inhibition is -7.77% (inactive). With `CN1CCN(CCCCOc2ccccc2-c2ccccc2)CC1`, the inhibition was 7.99% (inactive). In the case of `COc1ccc(C)cc1NC(=O)CCS(=O)(=O)c1cccc2nonc12`, the inhibition was -14.4% (inactive).

Regarding `O=C(N=C1SC2CS(=O)(=O)CC2N1c1cc(Cl)ccc1Cl)C1CC1` (stereo not given), the inhibition was 3.34% (inactive). Under `COc1cccc(CN(C)CC(O)COC(c2ccccc2)c2ccccc2C)c1` (stereo not given) stands 4.99% (inactive); under `CCCCc1ccc(S(=O)(=O)NC(=O)C2(C)CCN2C(=O)c2c(C)noc2C)cc1` (stereo not given), -14.9% (inactive).

For the compound `CCN(CC)CCCNC(=O)Cn1cnc2sc(C)c(S(=O)(=O)N3CCN(c4ncccn4)CC3)c2c1=O`, the inhibition is -7.38% (inactive). Under `COc1cc2[nH]c(=S)n(Cc3ccc(F)cc3)c(=O)c2cc1OC` stands 13.7% (inactive); under `COc1ccc(-c2oc3ncnc(NCCCO)c3c2-c2ccc(OC)cc2)cc1`, 56.5% (active). Turning to `O=S(=O)(c1ccccc1)N1CCC(c2ccccc2)CC1`, the inhibition was 6.2% (inactive). Under `CCOC(=O)c1c(NC(=O)CCl)sc(C(=O)N(CC)CC)c1C` stands 67.2% (active); under `O=C1CC(c2cccc(Br)c2)C2=C(CCCC2=O)N1` (stereo not given), -11.1% (inactive); under `COC(=O)CNC(c1ccccc1Cl)c1cc(Br)ccc1NC(=O)CCN1CCOCC1` (stereo not given), 20.5% (inactive). With `CC1(C(=O)NS(=O)(=O)c2ccc3ccccc3c2)CCN1C(=O)C1(c2ccc(Cl)cc2)CCC1` (stereo not given), the inhibition is -9.9% (inactive). Under `O=C(NCC1CCCO1)c1cc2c([nH]c3ccccc32)c(-c2ccc(F)cc2)n1` (stereo not given) stands 61.3% (active); under `CC(CN1CCCCC1)OC(=O)c1ccccc1Cl` (stereo not given), -5.2% (inactive). Under `Cn1c(=O)c2c(-c3cccc(Br)c3)c(C#N)c(N)nc2n(C)c1=O` stands 7.56% (inactive).

`O=C(Nc1cccc(S(=O)(=O)N2CCOCC2)c1)C12CC3CC(CC(C3)C1)C2`: the inhibition was 13.8% (inactive). Under `O=C(NCCCN1CCCCC1)c1ccc2c(c1)NC(=O)C(N1CCOCC1)S2` (stereo not given) stands -8.33% (inactive); under `CC(=O)Nc1cc(-c2ccc(N3CCN(C)CC3)cc2)cn2c(-c3ccc(F)cc3)cnc12`, -24.9% (inactive); under `COc1ccccc1CCNC(=O)C1CCN(C(=O)/C=C/c2ccccc2)CC1`, -46.9% (inactive).

For the compound `Cn1c2ccccc2c(=O)c2c(=O)n(Cc3ccco3)c(COc3ccccc3)nc21`, the inhibition was 50.5% (active). Consider `CCOC(=O)C1=C(CCc2ccccc2)NC(=O)NC1c1ccc2ccccc2c1` (stereo not given), for which the inhibition is 40.3% (inactive). Under `CNC(=O)c1[nH]cnc1C(=O)N[C@@H](CC(C)C)C(=O)OCc1ccccc1` stands 4.89% (inactive). Regarding `C#CCCOC(=O)N1C2=NC(C(=O)OC)=C(C(=O)OC)[C@@H]3N(C)c4ccc(OC)cc4[C@]23C[C@H]1C(=O)OC`, the inhibition is -3.24% (inactive). Under `COc1ccc(-c2cc(C(=O)NCCCN3CCCC3=O)c3ccccc3n2)cc1OC` stands -2.28% (inactive). Under `CCOc1ccc(CCN2C(=S)N([C@@H](CC(C)C)CN3CCC[C@@H]3CN3C(=S)NC[C@@H]3Cc3ccc(O)cc3)C[C@@H]2Cc2ccc(O)cc2)cc1` stands 14.3% (inactive). Under `O=c1[nH]nc(SCCS(=O)(=O)c2ccc(F)cc2)n1-c1ccccc1C(F)(F)F` stands -139% (inactive). Turning to `CCc1nc2ccccc2c(C(=O)NCc2ccc(OC)cc2)c1C`, the inhibition was 16.9% (inactive). Under `NC(Cc1ccccc1)c1csc(Nc2cc(Oc3ccccc3)ncn2)n1` (stereo not given) stands 54.6% (active). Under `COc1ccc(N(C)C(=O)CCS(=O)(=O)c2cccc3nsnc23)cc1` stands -4.4% (inactive); under `Cc1ccc2cc(/C=N/Nc3ccc(C(=O)O)cc3)c(Cl)nc2c1`, -255% (inactive); under `CC(=O)Nc1ccc(NC(=O)COC(=O)c2ccccc2C(=O)c2ccccc2)cc1`, -1.14% (inactive).

Regarding `COc1ccc(S(=O)(=O)N(C)C[C@H]2Oc3c(NC(=O)Nc4ccc5c(c4)OCO5)cccc3C(=O)N([C@H](C)CO)C[C@@H]2C)cc1`, the inhibition was -2.6% (inactive). Under `Fc1ccc(-c2ccc(NCCN3CCOCC3)nn2)cc1` stands -96.4% (inactive).

Turning to `CCNC(=O)C1(C)CCCN(C(=O)c2ccc3ccccc3n2)C1` (stereo not given), the inhibition was -7.45% (inactive). Under `S=C(c1ccc(-c2ccccc2)o1)N1CCCCC1` stands -230% (inactive); under `COCCNc1nc(Nc2ccccc2Cl)c2sc(-c3ccccc3)cc2n1`, 5.82% (inactive); under `O=C(O)c1ccccc1-c1cccc2nncn12`, -2.07% (inactive). Under `COc1ccc(-c2cc(C(=O)n3cnc4ccccc43)c3ccccc3n2)cc1` stands -64% (inactive); under `CCCNC(=O)C1(C)CCCN(Cc2c(C)nn(-c3ccccc3)c2C)C1` (stereo not given), 5.49% (inactive). Under `Cc1ccc(C(NC(=O)C2CCN(CCOc3ccc(Cl)cc3Cl)CC2)c2ccccn2)cc1` (stereo not given) stands 106% (active); under `CCOc1ccc(C(CCc2ccccc2)NC(=O)c2ccc(OC)c(OC)c2)cc1OCC` (stereo not given), 11.6% (inactive).

Take `COc1ccc(NC(=O)C(Br)C(C)C)cc1` (stereo not given): the inhibition was -6.38% (inactive).

Turning to `CN(Cc1ccccc1)C(=O)c1cccc(C(=O)N(C)Cc2ccccc2)c1`, the inhibition was 8.74% (inactive). As to `CC(C)(O)C#Cc1ccc(CN2CCC(CO)(CCc3ccccc3)CC2)cc1`, the inhibition is 1.12% (inactive). Consider `O=C(Nc1cccc2ccccc12)c1onc2c1CCCC2`, for which the inhibition was -211% (inactive). Under `CC1CC(=O)Nc2ccccc2N1S(=O)(=O)c1cccs1` (stereo not given) stands 10.5% (inactive). Under `C=CCn1c2c(c3ccccc31)CCC2` stands 2.5% (inactive); under `CC1=C(C(=O)N2CCOCC2)CC(CC(=O)NCc2cccs2)C(=O)N1CCCN1CCCC1=O` (stereo not given), 0.54% (inactive); under `Cc1ccc(CS(=O)(=O)c2ncc(Cl)c(C(=O)Nc3nnc(C)s3)n2)cc1`, 98.9% (active).

Turning to `CC1(C(=O)Nc2cccc3c2CCCC3)CCN1C(=O)CCc1ccc(Cl)cc1Cl` (stereo not given), the inhibition is 36.2% (inactive). Under `COc1ccc(C2=NN(C(=O)CCC(=O)O)C(c3cccs3)C2)cc1OC` (stereo not given) stands 9.5% (inactive); under `C[C@@H]1CN([C@@H](C)CO)C(=O)CCCn2cc(nn2)CO[C@H]1CN(C)S(=O)(=O)c1ccc(-n2cccn2)cc1`, -0.13% (inactive); under `Cc1cc(C)c2[nH]c(=O)c(CN(Cc3ccccc3)C(=S)NCCCN(C)C)cc2c1`, 66.4% (active). Under `COCc1c(C(=O)N/N=C\c2cccnc2)nnn1-c1nonc1N` stands 10.8% (inactive); under `Cc1cccc(N=Nc2c(O)[nH]c3ccc(F)cc23)c1`, -236% (inactive); under `O=C1NC[C@H](Cc2ccc(O)cc2)N(C[C@H]2CCCN2C[C@H](Cc2ccccc2)N2C[C@H](Cc3ccccc3)N(CCc3ccccc3)C(=O)C2=O)C1=O`, -4.33% (inactive). Under `O=C(c1ccc(F)cc1)c1c[nH]c(C(=O)NCc2cccnc2)c1` stands 18% (inactive); under `CCN(CC)CCCNC(=O)c1ccc2c(=O)n(Cc3ccc4c(c3)OCO4)c(=S)[nH]c2c1`, 56.1% (active).

Regarding `CC1C(=O)N(Cc2ccccc2)c2ccccc2N1C(=O)c1ccccc1` (stereo not given), the inhibition is 21.3% (inactive). `O=C(CSc1nc2cccc(F)c2c(=O)n1-c1ccccc1)Nc1ccc2c(c1)CCC2`: the inhibition is 2.19% (inactive). Under `CCOc1ccc2nc(N(CCCN(C)C)C(=O)c3ccc(C(=O)c4ccccc4)cc3)sc2c1` stands 105% (active); under `Cc1ccsc1C(=O)OCC(=O)c1cc(C)n(CC2CCCO2)c1C` (stereo not given), 55.9% (active); under `CCCCC(=O)N/N=C(\C)CC(=O)Nc1cc(Cl)ccc1OC`, 93.5% (active). On to `COc1ccc(C(=O)O/N=C(\N)Cc2ccc(Cl)cc2Cl)cc1OC`, for which the inhibition is 110% (active).

In the case of `O=C(CCS(=O)(=O)c1ccccc1)Nc1nc2c(s1)CCCC2`, the inhibition is -47.1% (inactive).

On to `COc1ccc(-c2nc(N)ncc2-c2ccc(Cl)cc2)c(O)c1`, for which the inhibition was 53.7% (active). For `CC(=O)c1ccc(-c2cnc3c(NC=O)cc(-c4cccc(NS(C)(=O)=O)c4)cn23)cc1`, the inhibition is 48.1% (inactive). Under `CC1(C(=O)NCc2ccc3c(c2)OCO3)CCN1C(=O)Cc1cccs1` (stereo not given) stands -1.89% (inactive); under `Cc1ccc(-c2ccc(=O)n(Cc3ccc(F)cc3Cl)n2)cc1`, 2.87% (inactive). Under `CC1CCCCC1NC(=O)/C(C#N)=C/C=C/c1ccccc1[N+](=O)[O-]` (stereo not given) stands 111% (active). Under `CC(C)(C)Cc1c(C2CCCCC2)nc2ccc(Br)cn12` stands 16% (inactive); under `CCCC(O)(c1ccc(OC)cc1)C(CN(C)C)c1ccccc1` (stereo not given), 7.67% (inactive). On to `CCCN(CC(=O)NC(=O)NC1CCCCC1)CC(=O)Nc1cc(Cl)ccc1Cl`, for which the inhibition was 32.9% (inactive).

With `COc1cc(C=C(OC(C)=O)c2ccc3c(c2)OCO3)cc(OC)c1OC`, the inhibition is 7.01% (inactive).

Source of the values: PubChem BioAssay AID588405 (Sanford-Burnham Center for Chemical Genomics, 2011).
